Of roughly 7,900 targets only a part is listed; those with a hit were picked by preference. About 0.6% of all pairs of compound and target were hits.
Tests used:
Assay in all cases: log2 fold change, soluble protein after heating vs DMSO (PISA); higher = thermal stabilisation; K562 cells, 10 uM, 30 min; active = over 0.2 and 3.5 SD of the protein, either way, in both replicates (recomputed)
[1] = compound: C1=CC=C(C=C1)[C@H](COC2=CC3=C(C=C2)NC(=O)N3)NC(=O)C4=CC=CN(C4=O)CC5=CC(=C(C=C5)F)F
Method in brief: (§1)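 Values are thermal stability changes relative to control samples and are taken from duplicates. They are stated as log2 fold changes. Before quantification by TMTpro 16plex LC-MS/MS with equalised channel sums, K562 cells at 2×10^6 cells/mL were treated with 10 μM compound for 30 min, heated in aliquots for 3 min across 48°C-58°C, pooled, extracted in PBS with 0.5% NP-40 at 4°C, and centrifuged at 21,000xg for 90 min to give the soluble supernatant.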

[2] = compound: CC1=C(SC2=C1C(=N[C@H](C3=NN=C(N32)C)CC(=O)N)C4=CC=C(C=C4)Cl)C
Method in brief: as §1

[3] = compound: CC1=C2C(=CC=C1)N=C(N(C2=O)C3=CC=CC=C3C)CN4C=NC5=C(N=CN=C54)N
Method in brief: as §1

[4] = compound: Cc1sc2c(c1C)C(c1ccc(Cl)cc1)=N[C@@H](CC(=O)OC(C)(C)C)c1nnc(C)n1-2
Method in brief: as §1

[5] = compound: c1ccc([C@@H]2C[C@H]2NC2CCNCC2)cc1
Method in brief: as §1

Measured: log2 fold change

LDAH isoform 2 (UniProt Q9H6V9)
inactive: [1] -0.125 | [2] 0.019 | [3] 0.086 | [4] 0.174 | [5] -0.059

LEMD3 (UniProt Q9Y2U8)
inactive: [1] 0.067 | [2] 0.034 | [3] 0.119 | [4] -0.031 | [5] -0.01

MEPCE (UniProt Q7L2J0)
inactive: [1] 0.017 | [2] 0.001 | [3] 0.064 | [4] 0.028 | [5] 0.008

MIA2 (UniProt Q96PC5)
Sequence of UniProt Q96PC5 (Q96PC5 whole entry, looked up): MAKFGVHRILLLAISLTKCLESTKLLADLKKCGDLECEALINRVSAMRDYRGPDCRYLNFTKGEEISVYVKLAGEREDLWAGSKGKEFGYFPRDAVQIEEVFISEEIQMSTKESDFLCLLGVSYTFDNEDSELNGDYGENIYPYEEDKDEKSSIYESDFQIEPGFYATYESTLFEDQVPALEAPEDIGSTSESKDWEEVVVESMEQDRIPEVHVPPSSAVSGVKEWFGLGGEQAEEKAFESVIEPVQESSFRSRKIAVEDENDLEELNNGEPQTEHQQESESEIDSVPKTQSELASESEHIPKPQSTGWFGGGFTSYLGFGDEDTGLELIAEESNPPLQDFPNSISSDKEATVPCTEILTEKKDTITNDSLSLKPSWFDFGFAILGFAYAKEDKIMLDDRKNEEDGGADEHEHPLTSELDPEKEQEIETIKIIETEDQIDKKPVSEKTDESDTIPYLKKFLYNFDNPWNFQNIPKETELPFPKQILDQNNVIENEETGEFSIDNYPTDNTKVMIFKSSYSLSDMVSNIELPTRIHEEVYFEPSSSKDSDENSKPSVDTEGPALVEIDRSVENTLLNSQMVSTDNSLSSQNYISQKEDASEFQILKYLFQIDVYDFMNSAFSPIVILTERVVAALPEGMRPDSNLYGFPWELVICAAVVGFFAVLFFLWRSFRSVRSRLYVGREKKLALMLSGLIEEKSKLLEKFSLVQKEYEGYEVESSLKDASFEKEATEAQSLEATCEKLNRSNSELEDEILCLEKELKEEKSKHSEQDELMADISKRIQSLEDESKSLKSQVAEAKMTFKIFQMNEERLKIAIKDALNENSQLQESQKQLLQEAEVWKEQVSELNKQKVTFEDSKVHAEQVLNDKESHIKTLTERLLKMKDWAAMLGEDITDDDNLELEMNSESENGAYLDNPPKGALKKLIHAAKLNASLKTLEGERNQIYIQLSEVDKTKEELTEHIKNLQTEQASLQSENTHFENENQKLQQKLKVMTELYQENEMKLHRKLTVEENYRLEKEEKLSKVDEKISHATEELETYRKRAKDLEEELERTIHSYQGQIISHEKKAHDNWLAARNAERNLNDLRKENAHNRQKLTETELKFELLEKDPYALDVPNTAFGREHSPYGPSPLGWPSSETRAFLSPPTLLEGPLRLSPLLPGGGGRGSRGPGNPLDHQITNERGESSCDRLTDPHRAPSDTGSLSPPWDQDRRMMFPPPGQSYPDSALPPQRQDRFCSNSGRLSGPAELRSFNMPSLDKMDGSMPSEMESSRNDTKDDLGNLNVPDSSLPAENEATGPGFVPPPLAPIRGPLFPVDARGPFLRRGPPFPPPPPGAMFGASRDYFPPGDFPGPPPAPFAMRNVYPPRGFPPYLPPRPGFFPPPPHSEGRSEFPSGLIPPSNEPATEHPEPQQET
inactive: [1] -0.036 | [2] 0.041 | [3] 0.02 | [4] 0.029 | [5] 0.027

LRFN1 (UniProt Q9P244)
inactive: [1] -0.069 | [2] 0.183 | [3] 0.042 | [4] -0.02 | [5] -0.411

KPNA4 (UniProt O00629)
inactive: [1] -0.017 | [2] 0.004 | [3] 0.035 | [4] 0.004 | [5] 0.009

MIEF1 (UniProt Q9NQG6)
Sequence of UniProt Q9NQG6 (Q9NQG6 whole entry, looked up): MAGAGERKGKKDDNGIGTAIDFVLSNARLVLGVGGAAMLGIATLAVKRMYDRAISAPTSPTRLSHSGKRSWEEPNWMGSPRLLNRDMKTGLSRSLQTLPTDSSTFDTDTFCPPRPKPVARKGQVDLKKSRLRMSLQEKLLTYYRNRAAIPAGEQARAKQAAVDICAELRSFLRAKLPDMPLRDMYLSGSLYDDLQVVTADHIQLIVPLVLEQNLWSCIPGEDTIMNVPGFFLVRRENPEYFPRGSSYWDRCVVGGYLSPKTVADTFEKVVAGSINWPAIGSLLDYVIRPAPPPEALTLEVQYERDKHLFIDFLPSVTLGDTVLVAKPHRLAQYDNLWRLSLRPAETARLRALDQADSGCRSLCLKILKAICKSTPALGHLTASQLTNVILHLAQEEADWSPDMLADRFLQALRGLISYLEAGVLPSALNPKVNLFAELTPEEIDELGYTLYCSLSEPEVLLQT
inactive: [1] -0.043 | [2] 0.053 | [3] 0.047 | [4] -0.024 | [5] -0.054

ILK (UniProt Q13418)
inactive: [1] -0.081 | [2] 0.017 | [3] 0.132 | [4] 0.053 | [5] -0.087

KPNA1 (UniProt P52294)
inactive: [1] -0.03 | [2] -0.049 | [3] 0.079 | [4] -0.003 | [5] -0.001

LARP7 isoform 3 (UniProt Q4G0J3)
inactive: [1] 0.018 | [2] -0.032 | [3] 0.045 | [4] -0.048 | [5] 0.027

LARP1 (UniProt Q6PKG0)
inactive: [1] 0.002 | [2] -0.046 | [3] -0.046 | [4] 0.151 | [5] -0.002

KIAA1324L (UniProt A8MWY0)
inactive: [1] 0.041 | [2] 0.044 | [3] 0 | [4] -0.001 | [5] 0.035

MAPK14 isoform 2 (UniProt Q16539)
Sequence of UniProt Q16539 (Q16539 whole entry, looked up): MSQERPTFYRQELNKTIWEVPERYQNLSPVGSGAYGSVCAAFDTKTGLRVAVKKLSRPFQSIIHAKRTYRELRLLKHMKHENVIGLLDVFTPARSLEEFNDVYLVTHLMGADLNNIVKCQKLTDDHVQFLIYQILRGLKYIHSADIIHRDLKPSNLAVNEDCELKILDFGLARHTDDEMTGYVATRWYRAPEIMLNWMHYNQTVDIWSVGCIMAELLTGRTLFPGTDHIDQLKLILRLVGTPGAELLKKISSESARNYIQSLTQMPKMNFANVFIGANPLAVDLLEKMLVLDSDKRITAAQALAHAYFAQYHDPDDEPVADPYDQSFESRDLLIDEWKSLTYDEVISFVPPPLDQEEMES
inactive: [1] -0.067 | [2] 0.139 | [3] 0.077 | [4] -0.011 | [5] -0.043

LARP4 isoform 4 (UniProt Q71RC2)
Sequence of UniProt Q71RC2 (Q71RC2 whole entry, looked up): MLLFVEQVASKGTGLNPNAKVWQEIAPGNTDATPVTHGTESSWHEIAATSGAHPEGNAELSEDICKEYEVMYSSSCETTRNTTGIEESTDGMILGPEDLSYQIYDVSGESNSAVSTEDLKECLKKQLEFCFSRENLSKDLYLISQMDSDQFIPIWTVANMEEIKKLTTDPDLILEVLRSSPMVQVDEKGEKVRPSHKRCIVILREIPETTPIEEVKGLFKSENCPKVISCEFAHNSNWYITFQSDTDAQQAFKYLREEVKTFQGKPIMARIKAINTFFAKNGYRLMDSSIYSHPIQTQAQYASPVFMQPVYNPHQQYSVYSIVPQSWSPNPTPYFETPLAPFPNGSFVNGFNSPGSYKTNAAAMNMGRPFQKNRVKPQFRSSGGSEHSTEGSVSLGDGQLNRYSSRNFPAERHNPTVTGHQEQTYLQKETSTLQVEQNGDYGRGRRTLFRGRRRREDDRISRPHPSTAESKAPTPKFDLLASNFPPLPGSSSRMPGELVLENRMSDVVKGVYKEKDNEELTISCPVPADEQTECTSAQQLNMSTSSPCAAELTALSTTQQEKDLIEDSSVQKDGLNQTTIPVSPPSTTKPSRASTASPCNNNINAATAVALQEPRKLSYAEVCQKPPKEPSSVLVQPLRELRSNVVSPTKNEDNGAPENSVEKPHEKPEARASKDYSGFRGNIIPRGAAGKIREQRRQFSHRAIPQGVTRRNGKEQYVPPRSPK
inactive: [1] 0.069 | [2] -0.071 | [3] 0 | [4] 0.093 | [5] 0.036

KIF11 (UniProt P52732)
inactive: [1] -0.044 | [2] -0.011 | [3] 0.074 | [4] 0.092 | [5] -0.027

MED16 (UniProt Q9Y2X0)
inactive: [1] -0.048 | [2] 0.012 | [3] 0.043 | [4] 0.093 | [5] 0.019

LTV1 (UniProt Q96GA3)
inactive: [1] -0.02 | [2] -0.137 | [3] -0.033 | [4] 0.17 | [5] 0

KLHL18 (UniProt O94889)
inactive: [1] 0.014 | [2] 0.101 | [3] 0.135 | [4] 0.017 | [5] -0.021

IPO13 (UniProt O94829)
inactive: [1] -0.005 | [2] 0.008 | [3] 0.098 | [4] 0.037 | [5] 0.034

KIF1B isoform 4 (UniProt O60333)
inactive: [1] -0.035 | [2] 0.027 | [3] 0.042 | [4] -0.025 | [5] -0.048

MARCKSL1 (UniProt P49006)
inactive: [1] -0.052 | [2] 0.029 | [3] -0.032 | [4] -0.008 | [5] 0.011

IRF3 (UniProt Q14653)
inactive: [1] -0.049 | [2] 0.123 | [3] 0.015 | [4] -0.007 | [5] -0.01

IMMP1L (UniProt Q96LU5)
inactive: [1] 0.054 | [2] 0.045 | [3] 0.101 | [4] -0.021 | [5] 0.024

KHDRBS1 (UniProt Q07666)
Sequence of UniProt Q07666 (Q07666 whole entry, looked up): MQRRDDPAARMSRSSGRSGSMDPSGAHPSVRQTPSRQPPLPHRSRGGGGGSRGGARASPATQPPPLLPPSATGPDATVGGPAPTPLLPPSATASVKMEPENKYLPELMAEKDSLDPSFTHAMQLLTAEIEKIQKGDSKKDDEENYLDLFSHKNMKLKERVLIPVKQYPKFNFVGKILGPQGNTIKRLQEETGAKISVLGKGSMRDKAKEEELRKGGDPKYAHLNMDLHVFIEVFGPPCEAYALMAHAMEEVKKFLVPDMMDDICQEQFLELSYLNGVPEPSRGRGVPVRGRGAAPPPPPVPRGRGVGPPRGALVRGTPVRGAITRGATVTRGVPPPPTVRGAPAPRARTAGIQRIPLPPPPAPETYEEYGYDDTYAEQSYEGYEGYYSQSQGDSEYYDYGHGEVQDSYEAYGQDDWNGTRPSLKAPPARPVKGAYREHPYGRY
inactive: [1] -0.038 | [2] -0.018 | [3] -0.025 | [4] 0.055 | [5] -0.021

MAP2K7 isoform 4 (UniProt O14733)
inactive: [1] -0.009 | [2] 0.029 | [3] 0.065 | [4] 0.013 | [5] 0.044

LIMA1 isoform 4 (UniProt Q9UHB6)
inactive: [1] 0.002 | [2] 0.014 | [3] -0.002 | [4] -0.028 | [5] 0.034

KDELR2 (UniProt P33947)
inactive: [1] -0.038 | [2] -0.015 | [3] 0.076 | [4] -0.137 | [5] 0.115

MFGE8 (UniProt Q08431)
inactive: [1] 0.005 | [2] -0.051 | [3] -0.091 | [4] -0.068 | [5] -0.129

ILKAP (UniProt Q9H0C8)
Sequence of UniProt Q9H0C8 (Q9H0C8 whole entry, looked up): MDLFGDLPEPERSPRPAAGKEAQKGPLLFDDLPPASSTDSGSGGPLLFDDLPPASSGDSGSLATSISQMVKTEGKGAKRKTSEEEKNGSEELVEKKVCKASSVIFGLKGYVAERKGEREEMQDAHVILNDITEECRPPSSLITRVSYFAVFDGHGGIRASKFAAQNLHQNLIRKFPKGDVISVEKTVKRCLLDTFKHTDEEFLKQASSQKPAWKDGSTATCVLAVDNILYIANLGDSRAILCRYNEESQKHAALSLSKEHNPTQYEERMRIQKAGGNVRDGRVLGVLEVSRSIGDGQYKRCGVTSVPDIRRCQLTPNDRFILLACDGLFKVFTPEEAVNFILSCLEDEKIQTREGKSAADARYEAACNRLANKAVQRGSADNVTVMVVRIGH
inactive: [1] -0.071 | [2] 0.076 | [3] 0.135 | [4] -0.045 | [5] -0.046

LRPPRC (UniProt P42704)
inactive: [1] -0.312 | [2] -0.059 | [3] 0.257 | [4] -0.031 | [5] -0.05

MAP2K1 (UniProt Q02750)
inactive: [1] -0.01 | [2] 0.033 | [3] 0.099 | [4] -0.015 | [5] 0

LUC7L2 (UniProt Q9Y383)
inactive: [1] 0.023 | [2] -0.044 | [3] 0.036 | [4] 0.006 | [5] 0.014

IRF2BPL (UniProt Q9H1B7)
Sequence of UniProt Q9H1B7 (Q9H1B7 whole entry, looked up): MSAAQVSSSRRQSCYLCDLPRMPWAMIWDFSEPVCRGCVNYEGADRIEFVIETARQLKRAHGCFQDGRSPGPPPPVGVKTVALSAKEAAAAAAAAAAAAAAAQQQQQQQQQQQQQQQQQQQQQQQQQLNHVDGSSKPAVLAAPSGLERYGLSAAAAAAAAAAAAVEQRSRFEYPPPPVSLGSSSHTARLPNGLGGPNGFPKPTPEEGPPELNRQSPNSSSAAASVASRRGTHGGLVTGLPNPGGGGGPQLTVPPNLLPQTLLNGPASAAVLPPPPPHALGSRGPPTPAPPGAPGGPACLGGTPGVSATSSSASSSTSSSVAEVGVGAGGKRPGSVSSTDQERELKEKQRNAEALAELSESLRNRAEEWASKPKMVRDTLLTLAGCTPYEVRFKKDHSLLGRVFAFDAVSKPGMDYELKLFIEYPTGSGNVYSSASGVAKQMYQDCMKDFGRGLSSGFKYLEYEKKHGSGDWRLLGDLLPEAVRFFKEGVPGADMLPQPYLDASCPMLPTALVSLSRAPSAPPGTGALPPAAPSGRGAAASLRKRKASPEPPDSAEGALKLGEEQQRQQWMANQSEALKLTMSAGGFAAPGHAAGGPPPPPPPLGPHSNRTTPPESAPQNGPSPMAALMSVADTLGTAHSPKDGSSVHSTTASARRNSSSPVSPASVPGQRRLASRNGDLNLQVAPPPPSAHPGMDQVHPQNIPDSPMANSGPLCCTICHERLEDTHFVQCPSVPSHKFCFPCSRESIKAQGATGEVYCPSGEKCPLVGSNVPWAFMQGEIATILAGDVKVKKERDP
inactive: [1] -0.051 | [2] 0.027 | [3] 0.001 | [4] -0.067 | [5] -0.043

MIER1 isoform 12 (UniProt Q8N108)
inactive: [1] -0.012 | [2] 0.073 | [3] 0.059 | [4] 0.016 | [5] 0.02

MAPRE3 (UniProt Q9UPY8)
Sequence of UniProt Q9UPY8 (Q9UPY8 whole entry, looked up): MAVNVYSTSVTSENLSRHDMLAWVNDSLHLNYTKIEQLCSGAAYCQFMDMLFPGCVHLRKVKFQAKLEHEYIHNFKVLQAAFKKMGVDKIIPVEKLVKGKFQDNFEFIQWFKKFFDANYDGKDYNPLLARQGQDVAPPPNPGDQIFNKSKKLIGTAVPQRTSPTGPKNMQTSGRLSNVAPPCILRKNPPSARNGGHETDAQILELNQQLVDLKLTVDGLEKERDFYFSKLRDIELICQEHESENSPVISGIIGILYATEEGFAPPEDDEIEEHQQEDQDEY
inactive: [1] -0.042 | [2] 0.011 | [3] 0.026 | [4] -0.01 | [5] -0.014

MIF (UniProt P14174)
inactive: [1] -0.101 | [2] 0.016 | [3] 0.015 | [4] -0.083 | [5] 0.004

LMNB1 (UniProt P20700)
inactive: [1] 0.08 | [2] -0.005 | [3] -0.009 | [4] -0.018 | [5] 0.042

MICU2 (UniProt Q8IYU8)
inactive: [1] 0.013 | [2] -0.037 | [3] -0.123 | [4] -0.029 | [5] 0.021

MGST1 (UniProt P10620)
Sequence of UniProt P10620 (P10620 whole entry, looked up): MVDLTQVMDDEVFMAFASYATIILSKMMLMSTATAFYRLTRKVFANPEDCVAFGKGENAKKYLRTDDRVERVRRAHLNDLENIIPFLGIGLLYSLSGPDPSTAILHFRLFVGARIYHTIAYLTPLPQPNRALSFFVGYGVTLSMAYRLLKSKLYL
inactive: [1] -0.061 | [2] 0.032 | [3] -0.11 | [4] 0.05 | [5] 0.008

— the supplement of paper PMC10849652
